These results are taken from PubChem BioAssay AID488841 (Sanford-Burnham Center for Chemical Genomics, 2010).

The structures appear in SMILES notation. The whole screen tested about 1,400 compounds, of which about 380 (27%) were called active.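 The calls were made as follows: active = mean inhibition above 50% across duplicate retests at 10 µM; inactive = the rest.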 The list shows a part of the results.

The nature of this experiment: inhibition of NALP1/ASC/caspase-1 reporter signal in yeast, confirmation, NALP1 inhibitor project, S. cerevisiae, luminescence, single concentration (AID 488841).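 Also: plate controls were DMSO in galactose medium for no effect and cells in plain SD medium for full effect.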 The settings on record: S. cerevisiae NALP1/ASC/Caspase-1 reporter, beta-gal luminescence; at 10 µM; hits give high values.
As to `O=C(O)C1C2C=CC(C2)C1C(=O)NCc1ccc(Cl)c(Cl)c1` (stereo not given), the inhibition – broadly, the change of the read-out against control, counted positive when it falls – is 33.5% (inactive).

As for `Cc1c(Cl)sn(-c2ccc(Cl)cc2)c1=O`, the inhibition was 73.5% (active).

Consider `CCOc1nnc(C)c2c(C)n(-c3cccc(Cl)c3)nc12`, for which the inhibition was 25.5% (inactive).

Take `c1ccc2c(Nc3nc(N4CCOCC4)c4ccccc4n3)cccc2c1`: the inhibition was 93.2% (active).

Turning to `CCOC(=O)N1CCN(c2ccc(Cl)c(Cl)c2)CC1`, the inhibition is 60.3% (active).

Take `CCNc1ccc(Br)cc(C(=O)/C=C/c2c(Cl)cccc2Cl)c1=O`: the inhibition is 39.5% (inactive).

Consider `Cc1ccc2c(c1)c1c3n2CCCNC3CCC1` (stereo not given), for which the inhibition was 43.8% (inactive).

In the case of `CCCn1c(-c2cccnc2Cl)nc2cc(Cl)c(Cl)cc21`, the inhibition was 41.4% (inactive).

Regarding `O=C(COC(=O)/C=C/c1cccs1)Nc1nc(-c2ccccc2)cs1`, the inhibition was 13.8% (inactive).

Turning to `COc1ccccc1OCC(=O)NCCSCc1cccc(Cl)c1`, the inhibition is 59.4% (active).

Take `Clc1ccc2oc3c(Cl)ncnc3c2c1`: the inhibition is 23.1% (inactive).

Take `CCOC(=O)C1CCCCN1Cc1cccc(F)c1` (stereo not given): the inhibition is 19.9% (inactive).

Turning to `Cn1cnc([N+](=O)[O-])c1S(=O)(=O)c1ccc(Cl)cc1`, the inhibition was 46.9% (inactive).

`O=[N+]([O-])c1ccc(N2CCN(C(=S)Nc3ccccc3)CC2)cc1`: the inhibition was 32% (inactive).

On to `CS(=O)(=O)n1nc(-c2ccc(Cl)cc2)nc1SCc1ccccc1`, for which the inhibition is 36.2% (inactive).

In the case of `N#CC1(C#N)CC(C=O)=C(N)C1(C#N)CC(=O)C12CC3CC(CC(C3)C1)C2` (stereo not given), the inhibition was 36.1% (inactive).

Consider `O=C(CCSc1nc2cc(Cl)ccc2o1)N1CCOCC1`, for which the inhibition was 24.1% (inactive).

In the case of `N#CC(C#N)=C1C=CC=CN1/C(=C\c1ccccc1Cl)C(=O)c1ccccc1`, the inhibition is 5.75% (inactive).

As for `CCC(C(=O)OC)n1cnc2scc(-c3ccc(C)c(C)c3)c2c1=O` (stereo not given), the inhibition was 98.8% (active).

Take `COc1ccc(CCNC(=O)C2CCN(S(=O)(=O)c3ccc(Cl)cc3)CC2)cc1OC`: the inhibition is 5.6% (inactive).

Consider `CC1=NNC(=O)/C1=C\c1cn(-c2ccccc2)nc1-c1cccs1`, for which the inhibition is 62.4% (active).

For `CCOC(=O)C1=NN(C(=O)c2ccc(C)cc2)C(O)(c2ccc(Cl)cc2)C1` (stereo not given), the inhibition is 45.7% (inactive).

Consider `CCc1cccc2c(C(=O)COC(=O)c3ccccc3)c[nH]c12`, for which the inhibition is 40% (inactive).

For the compound `CCC(C)(C)NCC(=O)Nc1ccc(OC(F)(F)F)cc1`, the inhibition was 36.4% (inactive).

`CCOC(=O)C(=O)NNc1ccc(Cl)cc1`: the inhibition was 40.9% (inactive).

As to `O=C1c2ccccc2-c2cccc(NS(=O)(=O)c3ccc(C(F)(F)F)cc3)c21`, the inhibition is 23.4% (inactive).

With `CSc1nnc(-c2cc3c(s2)-c2ccccc2CC3)o1`, the inhibition is 56.6% (active).

With `O=S(=O)(NC1CCCCC1)c1ccc(F)c2ccccc12`, the inhibition was 51.6% (active).

On to `COc1cc2nc(Cl)nc(N3CCN(C)CC3)c2cc1OC`, for which the inhibition is 39.5% (inactive).

Regarding `C(=C\c1nc(N2CCCC2)c2ccccc2n1)/c1ccccc1`, the inhibition is 78.1% (active).

Regarding `Cc1cccc(/C(N)=N/OC(=O)c2ccc(Cl)cc2Cl)c1`, the inhibition is 21.6% (inactive).

`O=C(Nc1ccc(-c2nc3ccccc3s2)cc1)C1=COCCO1`: the inhibition is 25.9% (inactive).

As to `CCC(C)NCCOc1cccc(Br)c1` (stereo not given), the inhibition is 26.1% (inactive).

For the compound `CCCc1cc(C(=O)Nc2c(C)n(C)n(-c3ccccc3)c2=O)no1`, the inhibition was 23.7% (inactive).

`O=C(NNC(=O)c1ccc(-c2ccccc2)cc1)Nc1ccc(F)cc1F`: the inhibition was 20.4% (inactive).

With `c1ccc(-c2c[nH]c3[n+]2CCCCC3)cc1`, the inhibition was 26.2% (inactive).

Turning to `O=C(c1nnsc1S(=O)c1ccc(Cl)cc1)N1CCOCC1` (stereo not given), the inhibition was 76.7% (active).

In the case of `CC1CCN(CCOc2cccc(Br)c2)CC1`, the inhibition was 36% (inactive).

Regarding `COc1cc(C(=O)CCN2CCC(c3ccccc3)C2)cc(OC)c1OC` (stereo not given), the inhibition is 41% (inactive).

For the compound `COC(=O)c1ccccc1NC(=O)N1CCN(C/C=C/c2ccccc2)CC1`, the inhibition is 39.6% (inactive).

Take `Oc1c(Cl)cc(Cl)c(Cl)c1Cc1c(O)c(Cl)cc(Cl)c1Cl`: the inhibition is 99.9% (active).

Take `CC1CCCN(CCOCCOc2ccc(Br)cc2Cl)C1` (stereo not given): the inhibition is 42% (inactive).

Take `Cc1ccc(C(C[N+](=O)[O-])c2c(C)[nH]n(-c3ccccc3)c2=O)cc1` (stereo not given): the inhibition is 78.1% (active).

For the compound `COc1ccc(-c2cc(-c3cc(OC)ccc3O)[nH]n2)cc1`, the inhibition is 49.4% (inactive).

`CCCc1nc2ccc(NC(=O)c3ccco3)cc2c(=O)n1Cc1ccccc1Cl`: the inhibition is 27% (inactive).

As for `CCOC(=O)c1sc(=S)n(-c2ccc(OC)cc2)c1C`, the inhibition was 38.4% (inactive).

Turning to `COc1ccc(CN2CC(C(=O)NCCN3CCN(c4ccccc4F)CC3)CC2=O)cc1` (stereo not given), the inhibition is 32% (inactive).

With `COc1ccc(Cl)cc1C(=O)O/N=C(\N)c1ccc(Cl)cc1`, the inhibition was 35.3% (inactive).

Turning to `O=C(Nc1ccc(C#Cc2ccccc2)cc1)C1CC1`, the inhibition was 56.5% (active).

Regarding `CC[n+]1c(/C=C/c2ccc(N(C)C)cc2)ccc2ccccc21`, the inhibition was 85.5% (active).

For the compound `Cc1ccc(/C(N)=N/OC(=O)c2ccc(Cl)cc2Cl)cc1`, the inhibition was 36% (inactive).

Regarding `CC(C)CN=Cc1c(O)c([N+](=O)[O-])cc2oc3c(c12)CCCC3`, the inhibition is 35.5% (inactive).

As for `Cc1cccc(C)c1C(OCCN(C)C)C1CCCCC1` (stereo not given), the inhibition was 37% (inactive).

Consider `O=C(CN1CCN(c2ccccc2)CC1)Nc1ccc2c(c1)CCC2`, for which the inhibition is 22.7% (inactive).

Regarding `O=C(O)C1(c2ccccc2)CCN(S(=O)(=O)c2ccc(Br)cc2)CC1`, the inhibition is 32.4% (inactive).

As to `Cc1cc(C(=O)COC(=O)c2ccc[nH]c2=O)c(C)n1-c1ccccc1`, the inhibition is 58.6% (active).

Take `Cc1ccc(/C=N/NC(=O)c2ccc3nc[nH]c3c2)o1`: the inhibition is 31.1% (inactive).

`CNC(=S)N/N=C/c1cc(Br)cc(Br)c1O`: the inhibition was 75.7% (active).

On to `O=C1c2ccccc2C(O)N1c1cccnc1` (stereo not given), for which the inhibition is 27.9% (inactive).

In the case of `CCOc1ccccc1NC(=O)/C=C/C(N)=O`, the inhibition was 59.6% (active).

For the compound `CCOC(=O)c1ccc(N2C(=O)CC(N3CCCC(C)C3)C2=O)cc1` (stereo not given), the inhibition was 35.9% (inactive).

On to `O=C1C(Cl)=C(N2CCN(c3ccccc3[N+](=O)[O-])CC2)C(=O)c2ccccc21`, for which the inhibition was 47.2% (inactive).

`O=C(CCNc1n[nH]c(=O)[nH]c1=O)N/N=C/c1ccc(C(F)(F)F)cc1`: the inhibition was 26.9% (inactive).

As for `O=C(N/N=C/c1ccncc1)c1cc2ccccc2o1`, the inhibition was 47.5% (inactive).

Take `CC1CCCN(CCC(=O)c2ccc(Br)cc2)C1` (stereo not given): the inhibition was 28.8% (inactive).

Turning to `Cc1ccc(CN2CCN(/N=C/c3ccc(C(F)(F)F)cc3)CC2)c(C)c1`, the inhibition is 49% (inactive).

In the case of `O=C(/C=C/c1c[nH]c2ccccc12)c1ccccc1`, the inhibition was 80.5% (active).

Consider `O=C(NCc1ccc(F)cc1)c1cc(-c2ccco2)on1`, for which the inhibition is 33% (inactive).

Take `CC(=O)Nc1ccc(C(=O)CSc2nnc(Cc3ccccc3)o2)cc1`: the inhibition is 11.8% (inactive).

As for `COc1ccc(C(=O)/C=C/c2ccc(OC)c(CN3CCOCC3)c2)cc1`, the inhibition is 63.4% (active).

For the compound `Cc1ccc2nc(Cl)c(C3CC(c4cccs4)=NN3C(=O)CCCC(=O)O)cc2c1` (stereo not given), the inhibition was 33.7% (inactive).

As to `CC(C)C(=O)N(Cc1ccccc1)c1ccccn1`, the inhibition is 19.8% (inactive).

Take `CC(C)C(=O)Nc1ccc(Nc2ccccc2)cc1`: the inhibition was 58.4% (active).

As to `CCOC(=O)C1CCCCN1Cc1ccc(F)c(Br)c1` (stereo not given), the inhibition was 31.7% (inactive).

In the case of `C=C(C)C1CC=C(C)/C(=N/NC(=O)c2ccoc2C)C1` (stereo not given), the inhibition is 27.2% (inactive).

`O=C(CN1CCSC1=NCc1ccccc1)c1ccc(Cl)c(Cl)c1`: the inhibition is 52.2% (active).

In the case of `Cc1oc(C(=O)O)cc1COc1ccc2c3c(c(=O)oc2c1)CCC3`, the inhibition was 14.6% (inactive).

On to `CC(=O)Nc1ccc2nc(CN3CCC(CO)(CCc4ccccc4)CC3)ccc2c1`, for which the inhibition is 34.5% (inactive).

Take `c1ccc(-c2noc(-c3ccccc3-c3ccccc3)n2)cc1`: the inhibition is 23.8% (inactive).

In the case of `CCCc1nn(C)c(C(=O)Nc2cccc(C)c2)c1Cl`, the inhibition was 42.2% (inactive).

Consider `C/C(=N\NC(=O)c1c[nH]c2ccccc12)c1ccco1`, for which the inhibition was 26.3% (inactive).

Turning to `CCc1ccc(OCCCC(=O)Nc2cccc(C(=O)O)c2)cc1`, the inhibition is 27.1% (inactive).

Take `Cc1ccc(C(=O)NCCc2cccc(Cl)c2)cc1[N+](=O)[O-]`: the inhibition is 53.2% (active).

Take `O=C(NCCCN1CCc2ccccc2C1)Nc1ccc(Br)cc1`: the inhibition was 25.1% (inactive).

On to `CCc1ccc(S(=O)(=O)/N=C2/C=C(Sc3ncn[nH]3)C(=O)c3ccccc32)cc1`, for which the inhibition was 86.3% (active).

As to `Cc1ccc(S(=O)(=O)N(C)C)cc1NC(=O)Nc1ccccc1F`, the inhibition is 21.1% (inactive).

With `O=[N+]([O-])c1cc2oc3c(c2c(C=NCc2ccccc2)c1O)CCCC3`, the inhibition is 34.6% (inactive).

Consider `CCN(CCO)Cc1csc2ccc(Br)cc12`, for which the inhibition is 41% (inactive).

As for `Cc1ccccc1N(CC(=O)N/N=C/c1ccccc1Cl)C(=O)c1ccccc1`, the inhibition is 32% (inactive).

Take `Cc1ccccc1OCCCSc1nc2ccccc2[nH]1`: the inhibition was 63% (active).

Consider `Cc1ccc(CN2CCN(/N=C/c3cccs3)CC2)cc1`, for which the inhibition was 34.5% (inactive).

Consider `Cc1cccc(/C(N)=N/OC(=O)c2cccc3ccccc23)c1`, for which the inhibition is 28.9% (inactive).

On to `CC(=O)c1ccc(NC(=O)Nc2ccc(Cl)cc2)cc1`, for which the inhibition was 53.4% (active).

As for `COc1ccc(CNC(=O)CCNS(=O)(=O)c2ccc(C)cc2)cc1`, the inhibition was 19.6% (inactive).

On to `CN(C)CCCN(C(=O)c1sc2ccccc2c1Cl)c1nc2ccc(F)cc2s1`, for which the inhibition is 45.3% (inactive).

As to `COc1ccc2c(c1)C1=NN(/C(C)=C/C(C)=O)C(c3cccc(F)c3)C1CC2` (stereo not given), the inhibition was 42.1% (inactive).

On to `CCCc1cc(C(=O)Nc2ccc(F)cc2F)no1`, for which the inhibition was 36.5% (inactive).

With `CC(=O)c1ccc(S(=O)(=O)N2CCCC2)cc1`, the inhibition is 23.6% (inactive).

For `CC(C)C(=O)c1cc2c(cc1NC(=O)Nc1cccc3ccccc13)OCCO2`, the inhibition was 28.3% (inactive).

`COc1ccc(/C=N/NC(=O)c2csc(-n3nc(C)cc3C(F)(F)F)n2)cc1`: the inhibition is 17.9% (inactive).
